# The supplement of paper PMC4840960
# Where a name gives a salt, the structure may show the parent alone.
# Test system: E18 rat cortical neuron-glia co-culture
# Assay: myelination (MBP fiber length per Olig2+ nucleus), % of 1 µM DAPT response (DMSO = 0) (% of DAPT); higher = more myelination, active = 50 or more
# Settings: 1 µM; treatment time: 8 days (DIV5-DIV13)
# Method in brief: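 Four 10X fields in each of duplicate wells were analysed after cultures were fixed in 4 % paraformaldehyde and immunostained for MBP and Olig2, with DAPI as the nuclear counterstain. The cultures were papain-dissociated primary E18 rat cortical co-cultures at 20,000 cells/well on poly-d-lysine/laminin 96-well plates, dosed with library compounds at 1 or 5 µM in myelination medium from DIV5 to DIV13. The myelination readout was continuous straight MBP fiber length per Olig2+ nucleus, with 0.1 % DMSO set to 0 and a 1 µM positive control set to 100.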
row,SMILES,myelination
1,CCOc1cc(N)c(Cl)cc1C(=O)NCC1CN(Cc2ccc(F)cc2)CCO1 (centres undefined) [Mosapride],-41.5 (inactive)
2,Cc1cnc(NC(=O)C2=C(O)c3ccccc3S(=O)(=O)N2C)s1 [Meloxicam],-0.993 (inactive)
3,Cc1cn([C@H]2C=C[C@@H](CO)O2)c(=O)[nH]c1=O [Stavudine],-12.8 (inactive)
4,Cc1cccc(C)c1OCC(C)N (centres undefined) [Mexiletine],8.19 (inactive)
5,Cc1nc(=O)c2cc(CN(C)c3ccc(C(=O)N[C@@H](CCC(=O)O)C(=O)O)s3)ccc2[nH]1 [Raltitrexed],177
6,O=C(c1ccccc1)c1ccc2n1CCC2C(=O)O (centres undefined) [Ketorolac],-4.81 (inactive)
7,CC(N/C(=N\C#N)Nc1ccncc1)C(C)(C)C (centres undefined) [Pinacidil],2.9 (inactive)
8,NS(=O)(=O)c1cc2c(cc1Cl)NCNS2(=O)=O [Hydrochlorothiazide],-8.91 (inactive)
9,C[C@]12C=CC(=O)C=C1CC[C@@H]1[C@@H]2C(=O)C[C@@]2(C)[C@H]1CC[C@]2(O)C(=O)CO [Prednisone],-13.2 (inactive)
10,CC(C)c1nc(CN(C)C(=O)N[C@H](C(=O)N[C@@H](Cc2ccccc2)C[C@H](O)[C@H](Cc2ccccc2)NC(=O)OCc2cncs2)C(C)C)cs1 [Ritonavir],-20.5 (inactive)
11,Nc1c2c(nc3c1CCC3)CCCC2 [Amiridine],-26.8 (inactive)
12,O=C(O)/C=C/c1ccc(Cn2ccnc2)cc1 [Ozagrel],-6.75 (inactive)
13,CC(C(=O)O)c1ccc(CC2CCCC2=O)cc1 (centres undefined) [loxoprofen],1.34 (inactive)
14,COc1cc2c(cc1OC)C(=O)C(CC1CCN(Cc3ccccc3)CC1)C2 (centres undefined) [Donepezil],-20.8 (inactive)
15,CC(Oc1c(Cl)cccc1Cl)C1=NCCN1 (centres undefined) [lofexidine],-15.8 (inactive)
16,CN(C)c1ccc(O)c2c1C[C@H]1C[C@H]3[C@H](N(C)C)C(O)=C(C(N)=O)C(=O)[C@@]3(O)C(O)=C1C2=O [Minocycline],-6.54 (inactive)
17,CNCCCCOc1ccccc1Cc1ccccc1 [Bifemelane],-39.7 (inactive)
18,O=S(=O)(O)CCS [Mesna],1.33 (inactive)
19,COc1ccc2[nH]c([S+]([O-])Cc3ncc(C)c(OC)c3C)nc2c1 (centres undefined) [Omeprazole],-8.06 (inactive)
20,Nc1ncnc2c1ncn2[C@@H]1O[C@H](CO)[C@@H](O)[C@@H]1O [Vidarabine],-13.9 (inactive)

row,SMILES,myelination
1,Cc1cc2c(s1)Nc1ccccc1N=C2N1CCN(C)CC1 [Olanzapine],-0.209 (inactive)
2,Cn1ccnc1S [Methimazole],-14.3 (inactive)
3,CC(C)NCC(O)COc1ccc(CCOCC2CC2)cc1 (centres undefined) [Betaxolol],-12.6 (inactive)
4,Cc1ccnc2c1NC(=O)c1cccnc1N2C1CC1 [Nevirapine],-18.6 (inactive)
5,CCC(C)n1ncn(-c2ccc(N3CCN(c4ccc(OCC5COC(Cn6cncn6)(c6ccc(Cl)cc6Cl)O5)cc4)CC3)cc2)c1=O (centres undefined) [Itraconazole],8.72 (inactive)
6,NC(Cc1cc(I)c(Oc2cc(I)c(O)c(I)c2)c(I)c1)C(=O)O (centres undefined) [Thyroxine],-4.45 (inactive)
7,CCN(CC)CC#CCOC(=O)C(O)(c1ccccc1)C1CCCCC1 (centres undefined) [Oxybutynin],9.59 (inactive)
8,CN(C)[C@@H]1C(O)=C(C(N)=O)C(=O)[C@@]2(O)C(O)=C3C(=O)c4c(O)ccc(Cl)c4[C@@H](O)[C@H]3C[C@@H]12 [Demeclocycline],-3.29 (inactive)
9,CN(CCOc1ccc(NS(C)(=O)=O)cc1)CCc1ccc(NS(C)(=O)=O)cc1 [Dofetilide],10.4 (inactive)
10,COc1ccc(C2CNC(=O)C2)cc1OC1CCCC1 (centres undefined) [Rolipram],-51.4 (inactive)
11,CN(C)CCOC(c1ccccc1)c1ccccc1 [Diphenhydramine],-12.1 (inactive)
12,Clc1cccc(Cl)c1NC1=NCCN1 [Clonidine hydrochloride],-10.4 (inactive)
13,CC(=O)O[C@H]1C[C@@H]2CC[C@@H]3[C@H](CC[C@@]4(C)[C@H]3C[C@H]([N+]3(C)CCCCC3)[C@@H]4OC(C)=O)[C@@]2(C)C[C@@H]1N1CCCCC1 [Vecuronium Bromide],-15.8 (inactive)
14,COc1ccnc(C[S+]([O-])c2nc3cc(OC(F)F)ccc3[nH]2)c1OC (centres undefined) [Pantoprazole],-9.58 (inactive)
15,CC(C)NCC(O)COc1ccc(COCCOC(C)C)cc1 (centres undefined) [Bisoprolol],-58.3 (inactive)
16,CCCCNc1cc(C(=O)O)cc(S(N)(=O)=O)c1Oc1ccccc1 [Bumetanide],-8.01 (inactive)
17,CC(=O)OCC(=O)[C@@]1(O)CC[C@H]2[C@@H]3C[C@H](C)C4=CC(=O)C=C[C@]4(C)[C@H]3[C@@H](O)C[C@@]21C [Methylprednisolone acetate],-10.5 (inactive)
18,N[C@@H]1CONC1=O [Cycloserine],-22.5 (inactive)
19,CC1(C)O[C@@H]2C[C@H]3[C@@H]4C[C@H](F)C5=CC(=O)C=C[C@]5(C)[C@@]4(F)[C@@H](O)C[C@]3(C)[C@]2(C(=O)CO)O1 [Fluocinolone Acetonide],22.3 (inactive)
